ChEMBL document CHEMBL4513216, “Probing the Open Global Health Chemical Diversity Library for Multistage-Active Starting Points for Next-Generation Antimalarials” (ACS Infect Dis, 2020)
The whole screen tested about 68,000 compounds, of which about 2,700 (4%) showed an effect of 50% or more. The list comes from a sample in which strong results are over-represented; it also holds similar structures and randomly drawn compounds.

Test system: Plasmodium berghei
Assay: Screen against P. berghei liver stage (PbLuc), transformed with Luciferase, at 2uM
Type: functional, HepG2
Conditions: tested at 2 uM

Row | SMILES | INHIBITION [%]
1 | Cc1noc(C)c1C(=O)N1CCC(c2[nH]ncc2S(C)(=O)=O)C1 (centres undefined) | 13.58
2 | O=C1NC2(CCN(C(=O)N3CCOCC3)CC2)CC1c1cccnc1 (centres undefined) | 78.29
3 | CCn1cc(CNC(=O)c2nn(CC)cc2Br)cn1 | -26.13
4 | CC(C)CCN(C)Cn1ncc2cn(-c3ccccc3)nc2c1=O | 19.45
5 | OCC1CCCN1c1cc(NCCc2ccccn2)ncn1 (centres undefined) | -13.49
6 | CC(=O)c1ccccc1-c1cc(C(=O)O)cc(S(=O)(=O)NC(C)C)c1 | 17.48
7 | Cc1nc(N2CCN(C)CC2)ncc1C(=O)N1CCCCCC1 | -15.75
8 | CSCCC(=O)N1CCN(CC(C)O)CC1 (centres undefined) | 52.3
9 | Cc1cccc(NC(=O)c2cccc(OCc3nnnn3C)c2)n1 | -85.14
10 | CNc1nccnc1C1CCN(C(C)C)CC1 | -5.95
11 | CCN(C(C)=O)c1nc(CN2CCN(c3nccs3)CC2)cs1 | 55.36
12 | CN(C(=O)CC1=CCCCC1)C1CCCN(C2Cc3ccccc3C2)C1 (centres undefined) | -12.75
13 | Cc1nccn1C1CCCN(C(=O)c2ccc3c(c2)COC3)C1 (centres undefined) | 23.92
14 | Cc1nsc(N2CCN(C(=O)Nc3cccc(F)c3)CC2)n1 | 45.82
15 | C=C(C)C(=O)N1CCC(C(=O)c2cc(C)cnc2N)CC1 | 6.57
16 | CC(Cn1cccn1)NCC(=O)NCCc1cccs1 (centres undefined) | 66.99
17 | O=C1NC[C@@]2(C(=O)O)CN(Cc3cccc(Oc4ccccc4)c3)C[C@@H]12 | 24.55
18 | CC1COCCN1Cc1nc(-c2ccc(F)cc2)no1 (centres undefined) | -24.5
19 | Cc1cc(S(=O)(=O)NCC(C)(O)CN(C)C)c(F)cc1F (centres undefined) | 8.05
20 | Cc1noc(C)c1CN1CCn2cc(CNc3ccccn3)nc2C1 | 6.07
21 | CCCS(=O)(=O)NC(=O)c1cc(C)n(-c2ccccc2)n1 | -1.29
22 | CCCS(=O)(=O)N1CCCN(CCCOC)CC1 | -14.94
23 | COc1ccc(C(=O)C2CCCN(CCc3ccccc3)C2)c(OC)c1 (centres undefined) | -18.81

Row | SMILES | INHIBITION [%]
24 | CC(C)c1ccc(OCCC(=O)N2CCC(C(N)=O)CC2)cc1 | 3.33
25 | CN(Cc1ccccc1F)C(=O)CS(=O)(=O)Cc1ccc(Cl)c(Cl)c1 | -10.5
26 | CC(=O)N1CCC2(CC1)NC(=O)[C@H]1CN(Cc3cccnc3)C[C@H]12 | 56.76
27 | CN(C)c1ccc(C(=O)N2CCCN(Cc3cscn3)CC2)nn1 | -11.33
28 | CCN1CC(C(=O)NC(C)(C)C(=O)OC)CC1=O (centres undefined) | -59.42
29 | Cc1cc(C)nc(N2CCC(c3cc(CCO)[nH]n3)C2)n1 (centres undefined) | -92.86
30 | CC(C)CN1C(=O)CO[C@@H]2CN(C(=O)N(C)C)C[C@H]21 | -20.67
31 | CCC1CC(=O)NCc2nc3sc(C)cn3c21 (centres undefined) | -18.57
32 | O=C1CO[C@@H]2CNC[C@H]2N1CC1CC1 | 27.61
33 | Cc1nc(CN2CCC3(CC2)NC(=O)CC3c2ccccc2)cs1 (centres undefined) | 44.43
34 | CS(=O)(=O)Cc1nc(CN2CCOc3ccccc3C2)cs1 | 33.9
35 | CC(=O)NCC1CCC2(CCN(c3ncnc4oc(C)nc34)CC2)O1 (centres undefined) | -7.91
36 | Cc1ccccc1CNc1ccccc1OCC(=O)N1CCOCC1 | -64.94
37 | Cc1noc(CNc2cccc(C(=O)N3CCCC(O)C3)c2)n1 (centres undefined) | 60.9
38 | Cc1ncc(CNCC(=O)NC2CCCCC2)n1-c1ccccc1 | 21.97
39 | CCn1c(CC2CCN(C(=O)c3cc(C(C)C)nn3C)CC2)n[nH]c1=O | 32.26
40 | CC(C)CNC(=O)c1c(-n2cnnn2)sc2c1CCCC2 | 15.93
41 | CN(C)C(=O)Cc1ccc(NC(=O)c2cn(C)nn2)cc1 | 29.87
42 | CCOc1ccc(CN2C(=O)CC3(CCCC3)C2=O)nc1 | -32.8
43 | CN(C)C(C(=O)NCC1(C)COC1)c1cccc(F)c1 (centres undefined) | -15.77
44 | Cc1ccc(CCN2CCC(N(C)Cc3noc(C4CC4)n3)C2)cc1 (centres undefined) | 54.85
45 | COc1ccc(CNCc2ccnc(N3CCOCC3)c2)cc1OC | 62.13
46 | Cc1ccc(Cl)cc1N1CCC(CNC(=O)CC(F)(F)F)C1 (centres undefined) | 42.92

Row | SMILES | INHIBITION [%]
47 | Cc1nnsc1C(=O)NCc1nn(C)c2c1COCC2 | -1.74
48 | Cc1cc(=O)[nH]c(=O)n1COCCOCc1ccccc1 | 30.48
49 | C=C(C)CN1CCN(Cc2nccn2C)C(C)C1 (centres undefined) | 36.95
50 | NCC1[C@H]2CN(CCc3ccccc3)C[C@@H]12 (some centres undefined) | -7.41
51 | O=C(NCC1CCOC1)c1cc(-c2ccc(F)cc2)[nH]n1 (centres undefined) | -22.69
52 | CC(C)c1cc(C(=O)N2CCC3(CC2)c2ccccc2[C@@H](N)[C@@H]3O)cs1 | 16.28
53 | Cc1nccn1CCC1CCN(C(C)C)CC1 | 4.53
54 | CC(C)CS(=O)(=O)CCNC(=O)Nc1cccc2ncccc12 | -41.73
55 | CS(=O)(=O)NCCNCc1ccc(Br)s1 | 21.24
56 | Cc1noc(CNc2ccc(OC(F)F)cc2OC(F)F)n1 | 57.23
57 | CN(C)CCC1CCCCN1Cc1cnc(-c2ccccn2)nc1 (centres undefined) | 53.12
58 | COc1cccc(-c2noc(C3CCN(Cc4ccc(C)cc4)C3)n2)c1 (centres undefined) | 58.96
59 | CC(C)Cc1noc(CN(C)C2CCS(=O)(=O)C2)n1 (centres undefined) | -12.52
60 | CNC(=O)C1(N2CCC[C@H]2C(=O)NC2CCCCC2)CCOCC1 | 20.87
61 | Cn1cc(C(=O)Nc2ccc3c(c2)CN(C(=O)C2CC2)CC3)nn1 | 0
62 | O=C(Nc1ccccn1)N(CCO)Cc1ccsc1 | 58.49
63 | COc1cccc(N2CC3(CCN(c4ccncn4)C3)CC2=O)c1 (centres undefined) | 13.38
64 | O=C(C1CC1)N1CCC[C@]2(C[C@@H](OCc3ccncc3)CO2)C1 | 2.4
65 | CC(C)(C)CC(=O)N1CC[C@@H]2[C@H](CC1)N(S(C)(=O)=O)CCS2(=O)=O | -16.93
66 | CCc1cc(N2CCC(n3cc(C(=O)NC4CC4)nn3)CC2)ncn1 | 52.66
67 | Cc1cnc(C)c(N2CC[C@H](N3CCOCC3)[C@H](CCCO)C2)n1 | 37.87
68 | Cc1ccc(OCCN2CCN(Cc3cnn(CCO)c3)CC2)cc1 | -72.55
69 | O=C1CC(c2ccccc2)c2sc(C(=O)O)c(-c3ccccc3)c2N1 (centres undefined) | 4.74
